D2 ag-1: activates the human D2 dopamine receptor. P14416. DiscoveRx PathHunter D2 beta-arrestin, luminescence, 90 min; 100% = 57 uM dopamine signal. activation, % (test concentration not listed). 0.084% of 360,000 active; in the data active = activation above about 40%; inconclusive = between about 15% and that limit
Target sequence (P14416 whole entry, looked up): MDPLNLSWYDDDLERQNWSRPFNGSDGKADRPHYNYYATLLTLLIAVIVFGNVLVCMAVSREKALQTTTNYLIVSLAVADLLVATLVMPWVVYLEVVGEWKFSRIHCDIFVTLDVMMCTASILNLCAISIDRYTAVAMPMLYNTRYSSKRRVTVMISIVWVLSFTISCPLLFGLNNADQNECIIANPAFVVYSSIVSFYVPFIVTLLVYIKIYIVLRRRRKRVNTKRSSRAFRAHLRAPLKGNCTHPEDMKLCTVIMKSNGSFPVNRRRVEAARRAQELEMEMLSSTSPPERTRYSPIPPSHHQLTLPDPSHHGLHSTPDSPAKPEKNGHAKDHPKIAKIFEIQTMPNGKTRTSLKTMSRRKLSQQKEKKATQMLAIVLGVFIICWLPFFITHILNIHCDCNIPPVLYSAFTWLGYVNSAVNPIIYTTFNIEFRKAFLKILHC
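Agonist mode: compounds alone added to overnight-plated D2 PathHunter cells for 90 min at 37 C, with 57 uM final dopamine (EC100) defining full response. Beta-arrestin recruitment detected by chemiluminescent reagent, read after 1 h at ambient temperature.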
D2 antag: D2 dopamine receptor (human) antagonism; HEK293 TREx D2 cells, calcium flux, dopamine EC80; 2% of 340,000 active; inhibition, % at 10 µM; in the data active = inhibition above about 30%; inactive = below that, where a call was filed
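Overnight-induced (tetracycline, 30 C) HEK293 T-REx cells carrying force-coupled D2 receive a no-wash calcium dye, then compound, then EC80 dopamine at 180 s; signals are read kinetically throughout.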
D2 ag-2: agonists of human D2 dopamine receptor; P14416; HEK293 T-REx D2 cells, calcium flux agonist mode; activation, % at 2 µM; 0.53% of 340,000 active; AID 485358;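 active = activation over 3 SD above normal in the single-dose calcium agonist read, cut at about 30% in these data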
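Calcium-flux readout, 1 cycle/sec over 180 s following compound pin transfer, in inducible HEK293 Trex D2 cells (force-coupled); dopamine controls included. Positive calcium responses during this window marked compounds as potential agonists.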
D2 PAM-1: positive allosteric modulators of human D2 dopamine receptor; P14416; DiscoveRx D2 beta-arrestin cells, luminescence, 90 min; 100% = 57 uM dopamine signal; potentiation, % (concentration not given with the values); 0.23% of 360,000 active; in the data active = potentiation above about 50%; inconclusive = mostly about 30% to 49%
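PathHunter D2 cells, attached overnight at 37 deg C, received compound in DMSO plus dopamine at EC20 (50 nM final) for 90 min at 37 deg C. Beta-arrestin recruitment was read as luminescence after 1 h with detection reagent at ambient temperature.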
D2 PAM-2: positive allosteric modulators of human D2 dopamine receptor | P14416 | potentiation, % at 10 µM | HEK293 T-REx D2, calcium flux, EC20 dopamine potentiation | 0.34% of 340,000 active;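 active = potentiation over 3 SD above the plate norm, cut at about 30% in these data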
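Using a no-wash calcium dye in inducible, force-coupled HEK293 Trex cells expressing D2, we tracked fluorescence each second for 180 s after compound, then for 180 s after EC20 dopamine to detect augmented signalling.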
Numbers stand for hits; 0 = inactive; ? = inconclusive; - = no result given. Most compounds without a hit are left out; they make up all but 2.4% or so of the library.

SMILES	D2 ag-1	D2 antag	D2 ag-2	D2 PAM-1	D2 PAM-2
CCCCC1CCC(C(=O)N2CC(=O)Nc3ccc(Cl)cc3C2c2ccc(F)cc2)CC1 (centres undefined)	-	-	0	-	0
Cn1c(=O)[nH]c(=O)c2c1nc(N1CCCCCC1)n2CCN1CCCCCC1	0	39.9	0	0	0
O=C(NCC1CCCO1)c1cccc(S(=O)(=O)N2CCCCC2)c1 (centres undefined)	0	30.9	0	0	0
COc1ccc2[nH]c(C(=O)NCCc3ccccc3)cc2c1	0	0	0	0	0
COc1cccc(-c2noc(C3CCCN(C(=O)c4ccc(F)cc4F)C3)n2)c1 (centres undefined)	0	33	0	0	0
CNC(=O)CSc1nnc(NC(=O)Nc2ccccc2)s1	-	-	0	-	0
Cc1ccc(C)c(NC(=O)Cn2c(=O)n(CCCS(=O)(=O)C3CCCCC3)c(=O)c3ccccc32)c1	-	-	0	-	0
Cc1ccc(NC(=O)c2cccc(S(=O)(=O)N3CCc4ccccc4C3)c2)nc1	0	31	0	0	0
CC(=O)/C(=N\Nc1ccccc1)Oc1ccc([N+](=O)[O-])cc1	0	0	0	0	34.0
CCOC(=O)C1=C(CC)Nc2ccccc2N=C1NC(=O)Nc1ccccc1OC	0	51	0	0	0
Cc1cc(C)c(C#N)c(SCc2cn3ccccc3n2)n1	0	0	0	0	0
CC(C)(C)c1ccc(C(=O)N2CCN(Cc3ccccc3)CC2)cc1	0	0	0	0	0
COc1ccccc1CNC(=O)c1nnn(CC(=O)Nc2c(C)cccc2C)c1N	-	-	0	-	0
c1ccc(COc2ncnc3c2ncn3CCCNCc2cccs2)cc1	0	-	-	-	-
CC(=O)C1=C(C)OC(N)=C(C#N)C1c1cc2cc(C)c(C)cc2nc1Cl (centres undefined)	0	31	0	0	0
COCCNC(=O)C1(C)Cc2c(-c3ccc4c(c3)OCO4)ccnc2O1 (centres undefined)	0	-	-	0	-
COc1ccccc1C(=O)Nc1nnc(S(=O)(=O)N(C)c2ccc(Cl)cc2)s1	-	-	0	-	0
CC(=O)CC(C)(C)Nc1nc2cc([N+](=O)[O-])ccc2o1	0	0	0	0	0
CCOC(=O)c1cccc(NC(=O)c2ccc3snnc3c2)c1	-	-	-	-	0
CCC(=O)Nc1nnc(/C=C/c2ccc(OC)cc2)s1	0	35	0	0	0
Cc1ccc(OCCCCN2CCC(C)CC2)c(Br)c1	0	107	0	0	0
CCN(CC)C(=O)C1=C(C)NC(=S)NC1c1cccs1 (centres undefined)	0	31	0	0	0
CC1CCCC(C)N1C(=O)c1ccc(S(=O)(=O)NCc2ccco2)cc1 (centres undefined)	0	37	0	0	-
COC(=O)c1ccsc1NC(=O)CSc1nnnn1-c1ccccc1SC	0	0	0	0	37
CC(=O)NC(C)CCc1ccccc1 (centres undefined)	0	0	0	0	0
SMILES	D2 ag-1	D2 antag	D2 ag-2	D2 PAM-1	D2 PAM-2
COC(=O)c1ccc(OCC2c3cc(OC)c(OC)cc3CCN2C(=O)c2ccc(F)cc2)cc1 (centres undefined)	-	-	0	-	0
CC(C)NC(=O)CN1C(=O)C(C)(C)Oc2ccc(C(=O)NC3CCCCC3)cc21	0	32	0	0	0
COc1cc(/C=N/Nc2ccc3ccccc3c2)ccc1OC(=O)c1ccco1	0	0	0	50.6	0
Cc1cc(C)c(C)c(OCc2nc(-c3cccnc3)no2)c1	0	0	0	0	33
COc1ccc(/C=C/c2onc(C)c2S(=O)(=O)N2CCC(C(=O)N3CCCCCC3)CC2)cc1	0	0	0	0	33.7
Cc1cccc(C)c1NC(=O)c1sc(-n2nc(C)c(Cc3ccccc3)c2C)nc1C	-	-	0	-	0
Nc1ccc(-c2nc3ncccc3o2)cc1	0	32.8	0	0	0
CCc1cccc(C)c1NC(=O)c1ccc(CN2CCc3ccccc3C2)cc1	0	55.1	0	0	0
O=C(N1CCOCC1)n1cnc2ccccc21	0	0	0	0	51.4
COc1ccc(CCC(=O)NNC(=O)Nc2cccc(Cl)c2)cc1	0	0	0	0	0
CS(=O)(=O)c1ccccc1C(=O)Nc1ccccc1Cc1ccccc1	0	0	0	0	0
CCOC(=O)c1c(C)oc2c1c(C(c1cccnc1)N1CCCCC1)c(O)c1ccccc12 (centres undefined)	?	0	0	102	0
O=C(c1ccc2c(=O)n(CCc3ccccc3)c(=O)[nH]c2c1)N1CCN(c2ccc(F)cc2)CC1	0	0	0	0	0
Cc1cc2ccc(C)c(C)c2nc1SCC(=O)c1cccs1	0	60	0	0	0
O=C(Cn1nnc(-c2cccc(C(F)(F)F)c2)n1)NCc1ccc(F)cc1	-	-	0	-	-
O=C(N1CCN(Cc2ccccc2)CC1)C12CC3CC(CC(C3)C1)C2	0	0	0	0	0
CCCCCCSc1ccc(-c2nc3ccc(C)cn3c2NCc2ccccc2)cc1OC	0	0	0	0	0
CCOC(=O)N1CCN(CCC(=O)Nc2ccccc2OC)CC1	0	50	0	0	0
CCc1ccc(-n2cnc3cc(C(=O)NCc4ccc(C)cc4)ccc32)cc1	-	-	0	-	0
CCCCCn1c(CN2CCN(c3ccc(OC)cc3)CC2)nc2c1c(=O)[nH]c(=O)n2C	-	-	0	-	0
COc1ccc(OCCN2CCN(S(=O)(=O)c3ccccc3C(F)(F)F)CC2)cc1	0	0	0	0	0
CC(C)OCCCNC(=O)c1ccc(CN2CCc3ccccc3C2)cc1	0	44.1	0	0	0
CC(C)CNC(=S)NC1CC2CCC(C1)N2Cc1ccccc1 (centres undefined)	0	90	0	0	0
Cn1c(CCN2CCCC2)nc2cc(NS(=O)(=O)c3ccc(Cl)cc3)ccc21	0	0	0	0	0
CCCCc1ccc(NC(=O)COc2cccc3c(=O)n(C)ccc23)cc1	-	-	0	-	0
SMILES	D2 ag-1	D2 antag	D2 ag-2	D2 PAM-1	D2 PAM-2
COCCn1c(=S)[nH]c2cc(C(=O)NCCCN3CCOCC3)ccc2c1=O	0	0	0	0	0
Cc1oc2c(c(C)cc3oc(=O)c(CC(=O)NCCc4ccccc4)c(C)c32)c1C	-	-	0	-	0
CCCCN1C(=O)C2C(C(=O)Nc3cccc(OC)c3)C3C=CC2(O3)C1C(=O)NC1CCCCC1C (centres undefined)	0	35.8	0	0	0
O=c1c2ccsc2ncn1Cc1ccc(Cl)cc1	0	38	0	0	0
CN(CCCNC(=O)CCCOc1cc(=O)n(C)c2ccccc12)Cc1ccccc1	0	0	0	0	0
COc1ccc(C(CNC(=O)c2oc3cc(Br)ccc3c2C)N2CCCCC2)cc1 (centres undefined)	0	61.5	0	0	0
C#Cc1ccc(CN2CCC(Oc3ccc(C(=O)NCc4ccccn4)cc3)CC2)cc1	0	36.4	0	0	0
CC[C@@]12C(=O)N(c3cccc(Br)c3)C(=O)N1[C@H](c1ccc(Br)cc1)[C@@H]1C(=O)N(C(C)(C)C)C(=O)[C@@H]12	0	32	0	0	0
CC1CC1c1ccc(/C=C(\C#N)C(=O)Nc2ccc(Cl)cc2)o1 (centres undefined)	0	76	0	0	0

Compound activity as filed in PubChem.
